# PubChem BioAssay AID894 (National Center for Advancing Translational Sciences (NCATS), 2007)
# Out of some 150,000 compounds screened, about 6,500 (4.3%) were called active. Another 12% or so got no clear call; they are omitted. Calls follow the shape of the dose curve; as a rule, active = well fitted inhibition curve with a large enough effect (not every such curve was filed as active); inconclusive = small, poorly fitted or top-dose-only effect, or another doubt; inactive = no such curve, though single readings can be large or run the other way. What follows is part of a selection rich in actives, with near analogues and random picks from the rest.
# Target: 15-hydroxyprostaglandin dehydrogenase [NAD(+)] (Homo sapiens) (UniProt P15428)
# Assay: qHTS Assay for Inhibitors of HPGD (15-Hydroxyprostaglandin Dehydrogenase)
# Settings: purified HPGD, NADH fluorescence kinetic, PGE2 substrate; activity change, negative = inhibition: active compounds read low
# Method in brief: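 NADH formation kinetics: reaction with 30 uM PGE2 and 1 mM NAD+ (final), 20 nM enzyme, Tris-HCl pH 8 with Tween 20, after 15 min compound preincubation at room temperature. Fluorescence change, last versus first of five reads.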
# % is scaled to controls: 0 for no effect and ±100 for the full control effect; potency is read from the fitted curve at half-maximal effect.
# Sequence of 15-hydroxyprostaglandin dehydrogenase [NAD(+)] (Homo sapiens) (P15428 whole entry, looked up): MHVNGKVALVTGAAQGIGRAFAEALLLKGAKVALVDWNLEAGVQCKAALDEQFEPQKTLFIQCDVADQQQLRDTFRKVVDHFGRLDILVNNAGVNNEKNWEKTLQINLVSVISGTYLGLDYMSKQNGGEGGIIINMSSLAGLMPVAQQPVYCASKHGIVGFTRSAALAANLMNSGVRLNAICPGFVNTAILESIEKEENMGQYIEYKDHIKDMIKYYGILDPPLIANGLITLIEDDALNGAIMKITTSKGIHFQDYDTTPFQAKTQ
SMILES,"activity change, negative = inhibition",Potency
CCN=C1S/C(=C\c2cc(Br)ccc2OCC(=O)OCC)C(=O)N1CC,51.2% (inactive),–
O=C(/C=C/c1ccc(Cl)cc1)N1CCN(c2ccccc2[N+](=O)[O-])CC1,-15% (inactive),–
CC/C=C\C/C=C\C/C=C\C/C=C\C/C=C\C/C=C\CCC(=O)NC(C)C(=O)O (configuration not stated),-6.96% (inactive),–
O=[N+]([O-])c1ccccc1/C=N/n1c(COc2ccccc2)n[nH]c1=S,–,7.08 µM (active)
COc1ccc(-c2nc3c(c4c2C[C@H](c2ccccc2)OC4)CN(S(=O)(=O)c2c(C)noc2C)CC3)c(C)c1,-1.95% (inactive),–
CCCCC/C=C\C/C=C\C/C=C\CCCCC(=O)NCC(=O)O,-3.51% (inactive),–
COC(=O)c1cc(C(=O)CSc2nc(C)cc(C)n2)ccc1O,–,17.8 µM (active)
Cc1ccc(-c2noc(-c3ccccc3C(=O)NCC3CCCO3)n2)cc1 (configuration not stated),-6.63% (inactive),–
O=C(O)c1cc(Cl)c(Cl)cc1C(=O)Nc1cccc2ncccc12,-16.7% (inactive),–
O=C(COC(=O)Cn1cnc2ccccc2c1=O)NCC12CC3CC(CC(C3)C1)C2,-2.81% (inactive),–
Cc1ccc(S(=O)(=O)N/N=C\c2cc3c(cc2[N+](=O)[O-])OCO3)cc1,-28.1% (inactive),–
CC(=O)c1cc(-c2ccccc2)n(CCC(=O)NC2CCCCCC2)c1C,-4.2% (inactive),–
O=C(O)C1CCN(c2ncnc3ccc(-c4ccccc4C(F)(F)F)cc23)CC1,–,1.26 µM (active)
Cn1c(=NC(=O)CSCC(=O)N2CCCCC2)sc2ccccc21,–,22.4 µM (active)
CCC(CC)c1nnc(NC(=O)/C=C/c2ccco2)s1,-29.6% (inactive),–
O=C(NC1CCCCC1)c1ccc(CNc2c(N3CCOCC3)c(=O)c2=O)cc1,–,14.1 µM (active)
COc1cccc(NC(=S)NCc2ccccn2)c1,-28.2% (inactive),–
Cc1nc2nc(SCC(=O)NCc3ccco3)nn2c(C)c1Cc1ccccc1,–,22.4 µM (active)
Cn1cnc([N+](=O)[O-])c1Nc1ccccc1O,-2.73% (inactive),–
O=C(CN1C(=O)/C(=C\c2ccc(C(F)(F)F)cc2)Sc2ccccc21)NCc1ccco1,33.1% (inactive),–
CCOc1cc(/C=N/NC(=O)OC)ccc1OCCSc1ccc(Cl)cc1,-11.7% (inactive),–
CCN(CC)c1ccc2oc(=O)c(C)nc2c1,-16.7% (inactive),–
COc1ccc(CC(=O)N/N=C(\C)c2ccccn2)cc1,-4.24% (inactive),–
O=C(CNS(=O)(=O)c1ccc(Br)s1)NCc1ccc2c(c1)OCO2,-7.58% (inactive),–
CC(=O)Nc1ccn(Cc2c(F)cccc2Cl)n1,-0.326% (inactive),–

SMILES,"activity change, negative = inhibition",Potency
CSCc1ccc(C(=O)Nc2cc(C)cc(C)c2)cc1,-12.7% (inactive),–
O=C(NCC1CCCO1)C(C(=O)c1ccccc1)n1cc(Cl)ccc1=O (configuration not stated),-7.62% (inactive),–
COc1cc(NC(=O)Nc2ccc(C)cc2)cc([N+](=O)[O-])c1,-10.2% (inactive),–
COc1c(C(=O)N2CCCC2)ccc2ccccc12,–,12.6 µM (active)
CCOC(=O)C(C)Sc1nnc(CSc2nc3nc(C)cc(C)n3n2)o1 (configuration not stated),-7.77% (inactive),–
S=c1[nH]nc(CSCc2ccc(Cl)cc2Cl)n1-c1ccccc1,–,3.16 µM (active)
CC(=O)N1CCN(C(=O)c2cccc(S(=O)(=O)Nc3ccc(C)cc3)c2)CC1,4.03% (inactive),–
CC(CCc1ccccc1)NC(=O)c1ccc(Br)o1 (configuration not stated),–,15.8 µM (active)
O=C(NCc1ccco1)c1cc2sccc2n1Cc1ccc(F)cc1,–,17.8 µM (active)
COc1ccc(-c2oc3cc(OC)ccc3c2C(=O)c2ccc(C#N)cc2)cc1,-8.41% (inactive),–
Cc1ccc2sc(NNC(=O)c3ccc4c(c3)OCCO4)nc2c1C,–,11.2 µM (active)
CSc1ccc(CCNC(=O)C2CCN(c3nnc(-n4cccc4)s3)CC2)cc1,2.14% (inactive),–
c1ccc(COc2nsnc2N2CCOCC2)cc1,-17.1% (inactive),–
COc1ccc(C2CC(=O)n3c(nc4ccccc43)S2)cc1OC (configuration not stated),-12.6% (inactive),–
Cc1ccc(-c2csc(-c3c[nH]c4ccccc34)n2)cc1,-7.14% (inactive),–
COc1ccc(OCc2cccc(C(=O)N3CCCC3)c2)cc1,-28.1% (inactive),–
C=CCn1cc(C(=O)NCc2ccc(Cl)cc2)c(=O)c2cc(S(=O)(=O)N(CC)CC)ccc21,15.1% (inactive),–
O=C(c1ccc(S(=O)(=O)N2CCOCC2)cc1)N1CCN(c2ccccc2)CC1,-5.22% (inactive),–
COc1ccc2[nH]cc(CCNc3ncnc4ccc(-c5ccccc5CN(C)C)cc34)c2c1,-13.3% (inactive),–
O=C(O)c1ccc(/C=N/NC(=O)c2ccc(Br)cc2)cc1,-2.06% (inactive),–
CC(C)(C)CC(C)(C)NCC(O)COCCOc1ccc(Br)cc1 (configuration not stated),-5.61% (inactive),–
O=C1CCCC(O)=C1N=Nc1ccc2ncsc2c1,–,31.6 µM (active)
CC(C)NC(=O)CSc1ccccc1C(=O)NCc1ccc2c(c1)OCO2,-1.41% (inactive),–
COc1cc(NC(=O)c2cc([N+](=O)[O-])ccc2Br)ccc1NC(=O)c1ccco1,-20.2% (inactive),–
O=C(Nc1nc2cc3c(cc2s1)OCCO3)c1cccc(S(=O)(=O)N2CCOCC2)c1,-10.8% (inactive),–

SMILES,"activity change, negative = inhibition",Potency
CNC(=S)N1CCN(c2ccccn2)CC1,-14% (inactive),–
CC1=C2[C@@H](O)[C@H]([C@@H](C)C(=O)NCCC(C)C)CC[C@@]2(C)C=CC1=O,-7.81% (inactive),–
CCCCOC(=O)Cn1c(=N)n(CCN(CC)CC)c2ccccc21,-7.8% (inactive),–
OCCNCCOc1ccc(Cl)c(Cl)c1,-9% (inactive),–
CC1CCCC(NC(=O)CSc2nccn2C)C1C (configuration not stated),-27.8% (inactive),–
c1ccc(-c2noc(-c3cccs3)n2)nc1,-8.74% (inactive),–
O=C(Cc1ccccc1)NCc1ccc(F)cc1,-22.4% (inactive),–
O=C(CN1CCN(S(=O)(=O)c2ccc(Br)cc2)CC1)Nc1ccccc1C(=O)c1ccccc1,-12.5% (inactive),–
COc1ccc(C(=O)NNC(=S)NC(=O)c2ccccc2[N+](=O)[O-])cc1,-1.33% (inactive),–
O=C(CS(=O)(=O)Cc1ccccc1)NCC1CCCO1 (configuration not stated),-19.1% (inactive),–
COc1ccccc1N1CCN(C(=O)C(=O)N/N=C/c2ccccc2F)CC1,-6.15% (inactive),–
N#Cc1ccccc1NC(=O)COc1c(Br)cc(Br)c2cccnc12,-10% (inactive),–
CC1CCN(C(=O)c2ccc(CSc3ccc(Cl)cc3)cc2)CC1,–,0.891 µM (active)
COc1cc(C(=O)NNC(=O)c2ccc(S(=O)(=O)N3CCCCC3)cc2)cc(OC)c1OC,5.41% (inactive),–
CN1CCN(c2ccc(S(=O)(=O)N3CCCCC3)cc2NC(=O)Cc2ccccc2F)CC1,3.83% (inactive),–
Cc1ccc(SCC(=O)Nc2ccc3c(c2)OCCO3)cc1,-4% (inactive),–
Cc1ccc2nsnc2c1NC(=O)c1ccccc1[N+](=O)[O-],-15.8% (inactive),–
CSCCC(Nc1ccc(S(=O)(=O)N2CCOCC2)cc1[N+](=O)[O-])C(=O)OCC(=O)N(C(C)C)C(C)C (configuration not stated),-2.59% (inactive),–
COc1ccccc1-c1cc(C(=O)N2CCCCC2)no1,–,3.55 µM (active)
CS(=O)(=O)N(Cc1ccccc1)c1ccc(C(=O)NN=C2CCCCCC2)cc1,-5.89% (inactive),–
COc1ccc(N(C(=O)c2cccnc2)S(=O)(=O)c2ccc3c(c2)n(C)c(=O)n3C)cc1,-4.39% (inactive),–
O=C(O)Cc1ccc(NC(=O)c2cccs2)cc1,-5.78% (inactive),–
CCOC(=O)NC(=O)C(=CNc1cccc(OC)c1)C(=O)NC(=O)OCC,-21.8% (inactive),–
Nc1nc(SCC(=O)NCCN2CCOCC2)nc2sc3c(c12)CCC3,-10.4% (inactive),–
Cc1cccc(C)c1NC(=O)C(c1ccccc1)N1CC(=O)Nc2ccccc21 (configuration not stated),-5.54% (inactive),–

SMILES,"activity change, negative = inhibition",Potency
CCOC(=O)C1CCCN(C(=O)C2CCN(c3nnc(-n4cccc4)s3)CC2)C1 (configuration not stated),-22.6% (inactive),–
O=C(Nc1nc(-c2ccc(-c3ccccc3)cc2)cs1)c1cnccn1,-5.23% (inactive),–
Oc1c(C=Nc2cccc3nsnc23)ccc2ccccc12,–,25.1 µM (active)
CCC(CC)NC(=O)/C=C/c1cccc([N+](=O)[O-])c1,-13.1% (inactive),–
O=C(O)c1ccc(N=NN2CCOCC2)cc1,-13.6% (inactive),–
C=C(C(C)=O)C(O)c1cccs1 (configuration not stated),-6.13% (inactive),–
Cc1ccc(/C=C(\C#N)C(=O)Nc2cccc3ncccc23)o1,–,39.8 µM (active)
COc1ccc(C(=O)Nc2ncc3c(n2)-c2ccccc2CC3)cc1,-20.4% (inactive),–
Cn1c(=O)c2cn(-c3cccc4ccccc34)cc2n(C)c1=O,-20.9% (inactive),–
COc1cc(NS(=O)(=O)c2ccc(N/C=C(\C=O)c3nc4cc(Cl)ccc4o3)cc2)nc(OC)n1,–,14.1 µM (active)
CCOC(=O)C1CCN(c2ccc(C(=O)O)cc2[N+](=O)[O-])CC1,-3.84% (inactive),–
COc1ccc(-c2cn(-c3ccc(OC)cc3)c(=S)[nH]2)cc1,–,25.1 µM (active)
CCCNC(=O)c1ccc(Cl)c(Cl)c1,-21.6% (inactive),–
CCc1cccc(NC(=O)CCC(=O)O)c1,6.1% (inactive),–
COc1cccc(/C=N/Nc2ncc(C(F)(F)F)cc2Cl)c1O,-13.5% (inactive),–
O=[N+]([O-])c1cccc(S(=O)(=O)N2CCCCCC2)c1,-12% (inactive),–
C=CCn1c(SCc2ccc(Cl)c(Cl)c2)nnc1C(CO)NC(=O)c1ccc(OC)cc1 (configuration not stated),-18.7% (inactive),–
N#Cc1ccsc1NC(=O)CN1CCCCC1,-11.5% (inactive),–
O=C(CSCC(=O)Nc1cccc([N+](=O)[O-])c1)Nc1ccccc1,-9.37% (inactive),–
COc1ccccc1NC(=O)C1=C(C)NC2=C(C(=O)CCC2)C1c1ccc(C)o1 (configuration not stated),-4.54% (inactive),–
O=C(Nc1ccon1)c1sc2ccccc2c1Cl,–,15.8 µM (active)
CCCC/S(C)=N/S(=O)(=O)c1ccc(C)cc1 (configuration not stated),1.3% (inactive),–
